Measured values as given in PubChem BioAssay (NCI).
About 79,000 compounds went through this panel and 15% of them were active in at least one assay; those are over-represented in the sample as a whole. No stated cut-off is given here; in the data, active means growth inhibition above about 70%; inactive means the rest.

Assays:
[1] = NCI Yeast Anticancer Drug Screen. Data for the rad50 strain (AID 155);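 further: 0% = growth of vehicle-only cultures of the same strain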; details: S. cerevisiae rad50 strain growth inhibition; at 50.0 µM; stronger effect = higher value
In short: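 Readout: growth inhibition relative to vehicle-treated cultures. Compound exposure was carried out in a genetically defined yeast strain deficient in DNA damage repair.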

[2] = NCI Yeast Anticancer Drug Screen. Data for the mec2-1 strain (AID 157); details: S. cerevisiae mec2-1 strain, at 50.0 µM, stronger effect = higher value
In short: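 Mutant yeast (mec2-1) grown with compound; growth inhibition relative to vehicle control reported.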

[3] = NCI Yeast Anticancer Drug Screen. Data for the sgs1 mgt1 strain (AID 161);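 further: 0% = growth of cultures given vehicle only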; details: S. cerevisiae sgs1 mgt1 strain, at 50.0 µM, stronger effect = higher value
In short: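 Compounds are added to genetically altered yeast, and growth is compared with cultures given vehicle alone to give percent inhibition.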

[4] = NCI Yeast Anticancer Drug Screen. Data for the cln2 rad14 strain (AID 165);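 further: 0% = growth equal to vehicle treated cultures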; details: S. cerevisiae cln2 rad14 strain, at 50.0 µM, stronger effect = higher value
In short: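 Readout is yeast growth inhibition versus vehicle-treated controls, using a strain with cln2 and rad14 alterations exposed to compound.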

[5] = NCI Yeast Anticancer Drug Screen. Data for the bub3 strain (AID 167); details: S. cerevisiae bub3 mutant strain, at 50.0 µM, stronger effect = higher value
In short: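 Readout: yeast growth inhibition, expressed relative to vehicle-only wells. The test organism is a mutant strain from a panel with lesions in DNA repair or checkpoint genes.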

[6] = NCI Yeast Anticancer Drug Screen. Data for the mlh1 rad18 strain (AID 175); details: S. cerevisiae mlh1 rad18 strain growth inhibition; at 50.0 µM; stronger effect = higher value
In short: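 Genetically defined yeast (DNA repair-deficient) exposed to compounds; growth inhibition determined relative to vehicle.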

Measured: growth inhibition

CCOC(=O)C1CCCCN1C(=O)OCc1ccccc1 (stereo not drawn)
inactive: [1] -6.95% | [2] -1.75% | [3] 0.75% | [4] -8.05% | [5] 20.9% | [6] -42.3%

Clc1ccc(SCSc2ccc(Cl)cc2)cc1
inactive: [1] 16.8% | [2] -7.35% | [3] 6.5% | [4] -33.5% | [5] 6.45% | [6] -0.85%

Cc1ccc2c(c1)C(=O)c1ccccc1C2=O
inactive: [1] 7.8% | [2] 1.05% | [3] 1.9% | [4] 11.9% | [5] 52% | [6] 6%

CC(=O)OCC1OC(N2C(=O)C(=O)c3cc(C)ccc32)C(OC(C)=O)C(OC(C)=O)C1OC(C)=O (stereo not drawn)
inactive: [1] 59.8% | [2] 10.2% | [3] 5.85% | [4] 1.7% | [5] 41% | [6] 33.4%

Cc1ccc(C)c(N2C(=O)C(=O)C(c3nc4ccccc4o3)/C(=N/N)C2=O)c1 (stereo not drawn)
inactive: [1] -18.8% | [2] 34% | [3] 14.2% | [4] -17% | [5] 5.25% | [6] -17.8%

O=C(O)Cc1cc(=O)oc2cc(O)c(Cl)cc12
inactive: [1] 1.75% | [2] -20% | [3] -7.15% | [4] 15.8% | [5] 3.25% | [6] -5.55%

COC(=O)c1ccc(OC)cc1O
inactive: [1] 1.5% | [2] 1.8% | [3] -13.4% | [4] -19.9% | [5] 3.2% | [6] -2%

CCOC(=O)C(=O)SCC(NC(=O)OCc1ccccc1)C(=O)O (stereo not drawn)
inactive: [1] -12.9% | [2] -4.95% | [3] 11.7% | [4] -1.95% | [5] 7.75% | [6] -12.2%

Cc1ccc2nc(C)ccc2c1
inactive: [1] -38.2% | [2] -23.2% | [3] -2.7% | [4] -16.1% | [5] -0.2% | [6] -3.4%

OCC(O)C(O)C(CN=Cc1ccccc1O)N=Cc1ccccc1O (stereo not drawn)
inactive: [1] 5.05% | [2] 1% | [3] 3% | [4] -26.1% | [5] 12.9% | [6] -2.45%

CCC1(C)C(=O)c2ccccc2N(C)C1=O (stereo not drawn)
inactive: [1] -5.55% | [2] -10.1% | [3] -9.5% | [4] -37.9% | [5] 5% | [6] -6.25%

ClC1(Cl)C2CCOC21n1cnc2ccccc21 (stereo not drawn)
inactive: [1] 11.8% | [2] -5.1% | [3] -8.3% | [4] 4.95% | [5] 8.25% | [6] -11.2%

O=C(COc1cccc(Cl)c1)Nc1cccc(S(=O)(=O)O)c1 (tested in a mixture with another compound)
inactive: [1] 5.15% | [2] -7.65% | [3] -12.8% | [4] -16.6% | [5] 2% | [6] 11.2%

O=c1oc(=O)c2ccccc2c2ccccc12
inactive: [1] -22.9% | [2] 6.85% | [3] -0.9% | [4] -32.1% | [5] -3.75% | [6] -5.6%

COc1ccc(/C=C\c2cc(OC)c(OC)c(OC)c2)cc1OC(=O)CC(N)C(=O)O (stereo not drawn)
inactive: [1] -19.6% | [2] -10.3% | [3] -8.65% | [4] -6.65% | [5] -1.55% | [6] -5.8%

Cc1ccccc1-c1ccccc1
inactive: [1] 14.8% | [2] 1.3% | [3] -17.7% | [4] -45.8% | [5] -5.8% | [6] 17.6%

CS/C(c1ccccc1)=[N+](\[O-])Cc1ccccc1
inactive: [1] 17.6% | [2] 9% | [3] -7.1% | [4] 8.5% | [5] -0.75% | [6] 3.15%

c1ccc(CCc2nc3ccccc3[nH]2)cc1
inactive: [1] -1.9% | [2] 11.1% | [3] 1.5% | [4] -33.6% | [5] -37.1% | [6] -10.9%

C1CSC(SCCCSC2SCCCS2)SC1
inactive: [1] -4.1% | [2] 5.3% | [3] -9.9% | [4] -7.1% | [5] -12.2% | [6] -14.1%

Oc1ccc2ccccc2c1Br
inactive: [1] 45.9% | [2] 55.5% | [3] 40.2% | [4] 26.1% | [5] 44.2% | [6] 35.6%

CCOC(=O)C1C(c2cc(OC)c(OC)c(OC)c2)c2cc3c(cc2OC1(C)OC)OCO3 (stereo not drawn)
inactive: [1] 5.55% | [2] 5.4% | [3] -0.15% | [4] -1.3% | [5] -5.25% | [6] 19.1%

Cc1cc(OC(N)=S)cc(C)c1Cl
inactive: [1] 20.6% | [2] 4.2% | [3] 7.6% | [4] -6.25% | [5] 3.4% | [6] -2.1%

CN(C)c1ccc(/C=N/NC(=O)c2ccccc2NC(=O)c2ccc(Cl)cc2)c(Cl)c1
inactive: [1] 1.4% | [2] 0.45% | [3] 19.9% | [4] -6.3% | [5] -6.1% | [6] 0.5%

COC(=O)c1ccc(C2CCC(OC(c3ccccc3)c3ccccc3)CC2)cc1 (stereo not drawn)
inactive: [1] 39.6% | [2] -12.7% | [3] 26% | [4] -23.6% | [5] 0.85% | [6] -3.85%

O=C(NC(=O)c1ccccc1O)c1ccccc1
inactive: [1] -4.6% | [2] 5.45% | [3] -15.4% | [4] -0.35% | [5] -19.5% | [6] -11.2%

CCCC(O)(Cc1ccccc1)c1ccccc1 (stereo not drawn)
inactive: [1] -39% | [2] -25.5% | [3] -15.2% | [4] -3.45% | [5] -15.2% | [6] -14%

C=CCn1c(=O)c(C(=O)Nc2nc(C34CC5CC(CC(C5)C3)C4)cs2)c(O)c2ccccc21
inactive: [1] -22.7% | [2] -4.6% | [3] -14.1% | [4] 4.4% | [5] 4.5% | [6] -19.1%

Oc1cccc2nc3ccccc3cc12
inactive: [1] 4.3% | [2] 1.15% | [3] 16.2% | [4] -10% | [5] 3% | [6] 9.6%

O=C(CC(=O)C(F)(F)F)c1ccc2c(c1)Cc1ccccc1-2
inactive: [1] -10.2% | [2] 28.9% | [3] 3.75% | [4] 14.9% | [5] -2.7% | [6] 23.6%

COc1ccc(/C=C2\N=C(SC)NC2=O)cc1
inactive: [1] -8.35% | [2] 0.2% | [3] 25.9% | [4] 0.95% | [5] 2% | [6] -24.9%

O=c1[nH]c(=O)n(CCCCOc2ccccc2)cc1-c1ccccc1
inactive: [1] 3.75% | [2] 10.2% | [3] 19.6% | [4] 0.7% | [5] 12.1% | [6] 5.9%

Cc1nc(-n2nc(-c3ccccc3)cc2-c2ccccc2)sc1C(/C=C/c1ccc([N+](=O)[O-])cc1)=N/NC(=O)c1ccncc1
inactive: [1] 47.4% | [2] 36.7% | [3] 17.9% | [4] -24.7% | [5] 46.1% | [6] 58.5%

Cc1ccc2c(c1)C(c1cccc3ccccc13)OC2=O (stereo not drawn)
inactive: [1] 21.6% | [2] 1.65% | [3] 40.2% | [4] 33.3% | [5] 14.2% | [6] 29.4%

COc1ccc(N=Cc2cc(Cl)cc(Cl)c2OC(=O)c2ccccc2)cc1
inactive: [1] -10.6% | [2] -31.1% | [3] 8.55% | [4] 0.65% | [5] -13.6% | [6] -19.2%

CCCCc1[nH]nc(-c2n[nH]c(CCCC)c2C)c1C
inactive: [1] 25.4% | [2] 14.1% | [3] 28.5% | [4] 7.95% | [5] 18.6% | [6] 27.9%

Cc1ccc(N2C(=O)/C(=C3\Sc4c(nc(C)n(C)c4=O)N3c3ccccc3)SC2=S)cc1
inactive: [1] -20.9% | [2] -31.4% | [3] -7.3% | [4] -58.5% | [5] -32.5% | [6] -26.8%

CC(=O)CC(C)(C)NNS(=O)(=O)c1ccc(C)cc1
inactive: [1] 7.8% | [2] -0.65% | [3] -4.1% | [4] -20.9% | [5] 5.35% | [6] -13.6%

CC(C)CNc1ncnc2[nH]ncc12
inactive: [1] -1.75% | [2] -6.2% | [3] -3.55% | [4] -3.35% | [5] 1.2% | [6] -6.2%
